# Assay results from the supplement of paper PMC6555819.
# Columns and labels:
# Experiment in all cases: PBM binding z-score (relative to random genomic background probes); higher = stronger binding; sequences stand for … in GC…GCGATTGACAGCGTAGAATGAAGG
# [1] = system: FXR:RXRa (NR concentration 270 nM, RXRa partner concentration 90 nM)
# How it was run: (§1)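 Binding buffer was PBS pH 7.4 with 2% milk, 0.02% Triton X-100, 1 mM DTT, 0.2 mg/mL BSA and 0.4 mg/ml salmon testes DNA. In it, ligand-free nuclear receptor dimers were incubated 1 h on custom Agilent 4×180K protein-binding microarrays carrying double-stranded probes. Antibodies against each partner (one per run) detected binding, and z-scores were calculated against random background probes after regression normalization of scanned fluorescence.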
# [2] = system: LXRa:RXRa (NR concentration 270 nM, RXRa partner concentration 90 nM)
# How it was run: as §1
# [3] = system: LXRa homodimer (NR concentration 270 nM)
# How it was run: as §1
# [4] = system: LXRb:RXRa (NR concentration 270 nM, RXRa partner concentration 90 nM)
# How it was run: as §1
# [5] = system: LXRb homodimer (NR concentration 270 nM)
# How it was run: as §1
# [6] = system: PPARg:RXRa (NR concentration 180 nM, RXRa partner concentration 90 nM)
# How it was run: as §1
# [7] = system: PPARg:RXRa 270nM:90nM, anti-RXR (NR concentration 270 nM, RXRa partner concentration 90 nM)
# How it was run: as §1
# [8] = system: PPARg:RXRa 30nM:10nM, anti-RXR (NR concentration 30 nM, RXRa partner concentration 10 nM)
# How it was run: as §1
# [9] = system: PPARg:RXRa 90nM:30nM, anti-RXR (NR concentration 90 nM, RXRa partner concentration 30 nM)
# How it was run: as §1
Sequence,PBM binding z-score [1],PBM binding z-score [2],PBM binding z-score [3],PBM binding z-score [4],PBM binding z-score [5],PBM binding z-score [6],PBM binding z-score [7],PBM binding z-score [8],PBM binding z-score [9]
CCTTACAGGTCACGAGGTTATAGCACGACGAGCG,7.41,5.59,2.37,4.42,0.788,7.55,6.56,3.71,5.37
AGTCAAAGTTCAGTAGGTAACGTAAGATTCAGCT,2.64,3.04,1.6,1.67,0.481,5.39,5.2,2.18,4.2
TGAATGAGGTTTAAGATCAGGGAACGTGGCGTCG,-0.267,-0.0856,-0.566,-0.625,-0.285,0.663,1.49,0.74,1.15
ACCAGCAGGCCAAGGGTCACTCAAGATTAGTCCG,2.48,2.71,-0.066,2.55,-0.909,6.25,6.19,4.57,5.83
CATACTAGGTCAAAGGTCAAAGTCGAGCCAACCA,8.57,7.39,7.06,7.48,3.69,13.2,10.9,12.6,12.5
CGAACTATGTCAAGGACAGTGAATCTCCGCACGC,0.0723,-0.232,-0.234,-0.456,-0.269,0.856,0.74,-0.213,0.259
CCTAGCAGACCAATCTGGGTCACTCAAGGCTTGA,0.219,0.374,-0.629,0.514,-1.09,1.8,2.09,0.195,1.21
TCTAGCAGGCCATAGGGTCACTCAAGAGGTACGG,2.31,1.65,-0.243,1.73,-0.428,2.46,3.27,2.5,3.13
TCTAGTTGGTCAAAGGCCACACACTCGAAATGCG,0.691,0.811,0.139,0.867,-0.181,6.54,7.01,6.34,7.68
GGTACGAGGGCAAAGTTGATAGCATCTGTCGACG,1.46,1.03,-0.421,0.954,-0.42,5.89,6.23,4.16,6.02
CCAGACAGGTGAAAGGTAACTCACTCTGGTACGC,1.02,0.665,-0.00301,0.938,-0.466,6.03,6.05,4.21,6.66
AGAATGAGGTTAACAAAGATCAGGGAAACGCTTG,2.66,5.37,0.105,2.63,-0.171,2.62,2.59,1.09,1.88
AGACAAAGTTCAGGACGAGGTAACGTAAAGCACG,4.35,3.92,0.814,1.95,-0.0251,2.53,2.93,1,1.97
